Reference: the supplement of paper PMC12494721
Counter-ions that a name gives are not always drawn.

How the values were obtained:
Settings in all cases: 20 µM; incubation time: 27 h, anaerobic, 37 °C;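 for the amine columns active = adjusted P below 0.05 in both replicates with a change the same way and a mean fold change under 0.8 or over 1.25; inactive = the rest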
[1] = tested on: Clostridium sporogenes DSM 1664; assay: growth (OD595) fold change vs plate DMSO controls (fold change (ratio)); higher = more growth
In short: (§1)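 Growth is calculated as fold change against the median of the DMSO control wells on each plate. Readings at 595 nm from anaerobic mGAM cultures (96-well, 27 h, 37 °C) were blank-subtracted, background-corrected with 20 µM compound solutions in water, and converted to OD by a calibration factor of 5. Fold changes above 1.5 were recorded as NA, and results are means of 2 biological replicates.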

Escherichia coli IAI1 [2] = assay: as above
In short: as §1

[3] = tested on: Klebsiella aerogenes DSM 30053; assay: as above
In short: as §1

[4] = tested on: Ruminococcus gnavus DSM 108212; assay: as above
In short: as §1

[5] = tested on: Klebsiella aerogenes DSM 30053; assay: fold change of Histamine concentration vs plate DMSO controls (fold change (ratio)); higher = more amine produced, active = hit call of the paper (significant change in both replicates, either direction)
In short: (§2)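 Each value is the fold change relative to DMSO-only wells on the same plate. Four gut bacterial strains were grown anaerobically in mGAM at 37 °C for 27 h in 80 µL wells, starting at OD 0.1 before a 1:1 dilution, with compounds at 20 µM final (sweeteners 50 µM). Whole cultures were extracted with cold acetonitrile/methanol containing 0.1% formic acid, centrifuged, and amines were quantified by LC–triple-quadrupole MS (dynamic MRM) against external calibration curves with within-batch drift correction. Values are means of 2 biological replicates.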

[6] = tested on: Clostridium sporogenes DSM 1664; assay: fold change of Tryptamine concentration vs plate DMSO controls (fold change (ratio)); higher = more amine produced, active = hit call of the paper (significant change in both replicates, either direction)
In short: as §2

[7] = tested on: Ruminococcus gnavus DSM 108212; assay: as above
In short: as §2

Escherichia coli IAI1 [8] = assay: fold change of Putrescine concentration vs plate DMSO controls (fold change (ratio)); higher = more amine produced, active = hit call of the paper (significant change in both replicates, either direction)
In short: as §2

[9] = tested on: Klebsiella aerogenes DSM 30053; assay: as above
In short: as §2

Escherichia coli IAI1 [10] = assay: fold change of Cadaverine concentration vs plate DMSO controls (fold change (ratio)); higher = more amine produced, active = hit call of the paper (significant change in both replicates, either direction)
In short: as §2

[11] = tested on: Klebsiella aerogenes DSM 30053; assay: as above
In short: as §2

[12] = tested on: Ruminococcus gnavus DSM 108212; assay: fold change of 2-Phenylethylamine concentration vs plate DMSO controls (fold change (ratio)); higher = more amine produced, active = hit call of the paper (significant change in both replicates, either direction)
In short: as §2

Compound	growth [1]	growth (Escherichia coli IAI1 [2])	growth [3]	growth [4]	fold change of Histamine concentration [5]	fold change of Tryptamine concentration [6]	fold change of Tryptamine concentration [7]	fold change of Putrescine concentration (Escherichia coli IAI1 [8])	fold change of Putrescine concentration [9]	fold change of Cadaverine concentration (Escherichia coli IAI1 [10])	fold change of Cadaverine concentration [11]	fold change of 2-Phenylethylamine concentration [12]
CC(C)[N+](C)(CCC(C(N)=O)(c1ccccc1)c1ccccc1)C(C)C [Isopropamide iodide]	1.04	1.09	0.982	1.39	1.01 (inactive)	0.99 (inactive)	0.909 (inactive)	1.24 (inactive)	1.01 (inactive)	0.936 (inactive)	0.997 (inactive)	0.834 (inactive)
C=C(C)[C@@H]1[C@H]2OC(=O)[C@@H]1[C@]1(O)C[C@H]3O[C@]34C(=O)O[C@H]2[C@]14C [Picrotoxinin]	1	0.983	1.04	1.15	0.896 (inactive)	1.01 (inactive)	1.02 (inactive)	0.898 (inactive)	0.932 (inactive)	0.998 (inactive)	0.987 (inactive)	1.03 (inactive)
COC(=O)Nc1nc2ccccc2[nH]1	0.898	0.977	0.989	0.903	1.01 (inactive)	0.968 (inactive)	0.959 (inactive)	0.997 (inactive)	1 (inactive)	1 (inactive)	0.989 (inactive)	0.951 (inactive)
C[C@]12CC[C@H](O)C[C@@H]1CC[C@@H]1[C@@H]2CC[C@]2(C)C(=O)CC[C@@H]12 [Epiandrosterone]	1.01	1.01	0.974	0.678	1.04 (inactive)	0.953 (inactive)	0.973 (inactive)	0.99 (inactive)	1.02 (inactive)	1.02 (inactive)	1 (inactive)	0.962 (inactive)
CC(C)(N)Cc1ccccc1 [Phentermine hydrochloride]	0.937	0.981	1.24	0.221	0.896 (inactive)	1.03 (inactive)	0.176 (active)	0.983 (inactive)	1.01 (inactive)	1.05 (inactive)	1.05 (inactive)	0.213 (active)
C=C[C@H]1CN2CC[C@H]1C[C@H]2[C@H](OC(=O)OCC)c1ccnc2ccc(OC)cc12 [Quinine ethyl carbonate]	1.08	1.01	1.01	0.915	0.967 (inactive)	1.01 (inactive)	0.955 (inactive)	1.03 (inactive)	0.985 (inactive)	1.01 (inactive)	0.993 (inactive)	1.03 (inactive)
CC(C1CC1)C(O)(Cn1cncn1)c1ccc(Cl)cc1 (mixture of isomers)	0.851	0.991	0.991	0.941	1.01 (inactive)	0.92 (inactive)	0.994 (inactive)	1.01 (inactive)	0.996 (inactive)	1 (inactive)	0.995 (inactive)	0.953 (inactive)
Oc1ccc2c3c1O[C@H]1[C@@H](O)CC[C@@]4(O)[C@@H](C2)N(CC2CCC2)CC[C@]314 [Nalbuphine hydrochloride]	0.891	0.895	0.923	1.08	1 (inactive)	1 (inactive)	0.957 (inactive)	1.04 (inactive)	1.01 (inactive)	1.01 (inactive)	1.01 (inactive)	0.922 (inactive)
C[C@]12C=CC(=O)C=C1CC[C@@H]1[C@@H]2CC[C@@]2(C)[C@H]1CC[C@]2(C)O [Methandrostenolone]	1.01	0.989	1	0.931	0.999 (inactive)	0.98 (inactive)	1.03 (inactive)	1.01 (inactive)	0.995 (inactive)	1.01 (inactive)	0.991 (inactive)	1.02 (inactive)
COc1ccc(CN2CCNCC2)c(OC)c1OC [Trimetazidine dihydrochloride]	0.945	0.975	0.973	1.15	1.12 (inactive)	1.05 (inactive)	1.03 (inactive)	0.973 (inactive)	1.02 (inactive)	1.01 (inactive)	0.971 (inactive)	1.03 (inactive)
CCCCN(CCCC)N=O [DBNA (N-nitrosodibutylamine)]	0.789	0.729	0.673	0.238	1.03 (inactive)	1.01 (inactive)	1.01 (inactive)	1.03 (inactive)	1.02 (inactive)	1.05 (inactive)	1.01 (inactive)	1.01 (inactive)
COc1cccc(C(=O)NN(C(=O)c2cc(C)cc(C)c2)C(C)(C)C)c1C	0.988	1.01	1.01	1.17	0.994 (inactive)	0.948 (inactive)	0.932 (inactive)	1.03 (inactive)	0.983 (inactive)	0.968 (inactive)	0.986 (inactive)	0.92 (inactive)
CC(=O)NC1CCSC1=O (configuration not stated) [Citiolone]	1.15	0.993	1.07	1	0.819 (inactive)	1.05 (inactive)	1.17 (inactive)	1.02 (inactive)	0.93 (inactive)	0.99 (inactive)	1.06 (inactive)	1.31 (inactive)
O=c1[nH]c2ccccc2n1CCCN1CCC(n2c(=O)[nH]c3cc(Cl)ccc32)CC1 [Domperidone]	0.989	0.963	1.08	0.669	0.906 (inactive)	1.03 (inactive)	0.984 (inactive)	1.01 (inactive)	0.951 (inactive)	1.03 (inactive)	1 (inactive)	1.03 (inactive)
O=C(NC(=O)c1c(F)cccc1F)Nc1ccc(Cl)cc1	1.04	0.979	1.02	0.975	1.01 (inactive)	0.919 (inactive)	0.999 (inactive)	0.982 (inactive)	1.05 (inactive)	1.01 (inactive)	1.03 (inactive)	0.98 (inactive)
C#CCN1C(=O)COc2cc(F)c(N3C(=O)C4=C(CCCC4)C3=O)cc21	0.947	0.989	1	0.933	1.02 (inactive)	1.14 (inactive)	0.98 (inactive)	1.01 (inactive)	1.01 (inactive)	1.04 (inactive)	0.988 (inactive)	0.969 (inactive)
CCn1cc(C(=O)O)c(=O)c2cc3c(cc21)OCO3 [Oxolinic acid]	0	0.0401	0.348	0.896	0.275 (active)	0.0614 (active)	1 (inactive)	0.59 (active)	1.08 (inactive)	0.227 (active)	0.976 (inactive)	0.959 (inactive)
CN1C[C@H](CNC(=O)OCc2ccccc2)C[C@@H]2c3cccc4c3c(cn4C)C[C@H]21 [Metergoline]	1.1	1.09	1.03	1.03	0.987 (inactive)	0.943 (inactive)	0.94 (inactive)	1.04 (inactive)	0.996 (inactive)	1.08 (inactive)	1 (inactive)	0.967 (inactive)
O=[N+]([O-])/N=C1\NCCN1Cc1ccc(Cl)nc1	1.04	0.975	0.996	0.979	0.986 (inactive)	1.01 (inactive)	0.989 (inactive)	0.964 (inactive)	0.998 (inactive)	0.98 (inactive)	0.998 (inactive)	1 (inactive)
CC(C)N1C(=O)N(c2ccccc2)CS/C1=N\C(C)(C)C	1.04	1.03	1.03	0.99	0.967 (inactive)	1.03 (inactive)	1.03 (inactive)	1.02 (inactive)	1.03 (inactive)	1.06 (inactive)	1.01 (inactive)	0.961 (inactive)
CC[C@H](C)[C@H]1O[C@]2(C=C[C@@H]1C)C[C@@H]1C[C@@H](C/C=C(\C)[C@@H](O[C@H]3C[C@H](OC)[C@@H](O[C@H]4C[C@H](OC)[C@@H](O)[C@H](C)O4)[C@H](C)O3)[C@@H](C)/C=C/C=C3\CO[C@@H]4[C@H](O)C(C)=C[C@@H](C(=O)O1)[C@]34O)O2.CO[C@H]1C[C@H](O[C@H]2[C@H](C)O[C@@H](O[C@@H]3/C(C)=C/C[C@@H]4C[C@@H](C[C@]5(C=C[C@H](C)[C@@H](C(C)C)O5)O4)OC(=O)[C@@H]4C=C(C)[C@@H](O)[C@H]5OC/C(=C\C=C\[C@@H]3C)[C@]54O)C[C@@H]2OC)O[C@@H](C)[C@@H]1O [Avermectin B1]	1.13	1.06	0.967	0.91	0.906 (inactive)	0.921 (inactive)	0.929 (inactive)	1.06 (inactive)	0.985 (inactive)	0.996 (inactive)	0.995 (inactive)	0.883 (inactive)
CC(C)CC(N(C)C)C1(c2ccc(Cl)cc2)CCC1 (configuration not stated) [Sibutramine hydrochloride]	0.99	1	1.01	0.908	1.05 (inactive)	0.976 (inactive)	0.985 (inactive)	1.01 (inactive)	0.999 (inactive)	0.984 (inactive)	0.989 (inactive)	1 (inactive)
CCN(CC)CCOC(=O)C(O)(c1ccccc1)c1ccccc1 [Benactyzine hydrochloride]	1.07	1.01	1.01	0.944	0.998 (inactive)	0.997 (inactive)	1.06 (inactive)	1.02 (inactive)	0.992 (inactive)	0.986 (inactive)	0.999 (inactive)	1.07 (inactive)
COP(=O)(NC(C)=O)SC (configuration not stated)	1.04	0.98	1.02	1.04	1 (inactive)	1.02 (inactive)	1 (inactive)	1.02 (inactive)	1 (inactive)	1.02 (inactive)	0.997 (inactive)	1 (inactive)
Nc1nc(N)nc(N)n1 [Melamine]	0.88	0.99	0.966	1.11	0.958 (inactive)	1.05 (inactive)	1.01 (inactive)	0.988 (inactive)	0.956 (inactive)	0.95 (inactive)	1.01 (inactive)	1.05 (inactive)
N#CC(CCc1ccc(Cl)cc1)(Cn1cncn1)c1ccccc1 (configuration not stated)	1.11	1.08	0.94	1.14	0.476 (inactive)	0.979 (inactive)	1.04 (inactive)	1.07 (inactive)	0.482 (inactive)	0.972 (inactive)	0.478 (inactive)	1.08 (inactive)
